Experiment in all cases: universal protein binding microarray (PBM); transcription factors of Arabidopsis thaliana; high values mean tight binding
The target in assay [1] is T1, GST-ANAC092(1-176) (Arabidopsis thaliana, UniProt Q9FKA0 1-176).
T1 sequence: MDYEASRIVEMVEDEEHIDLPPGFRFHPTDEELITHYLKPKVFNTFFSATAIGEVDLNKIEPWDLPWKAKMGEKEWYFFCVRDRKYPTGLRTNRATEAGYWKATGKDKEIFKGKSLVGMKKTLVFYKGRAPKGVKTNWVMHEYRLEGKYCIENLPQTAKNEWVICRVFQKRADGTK
The note with it: protein: recombinant; tags: GST; chain copies: 2; dsDNA, one strand shown. An outline of the steps:
(§1)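 For zinc-finger proteins, zinc acetate was added while GST-tagged NAC-domain, full-length or DNA-binding-domain proteins were induced in cells. Purification used glutathione–Sepharose 4B, and quantification used A280 or anti-GST western blot. Custom all-10-mer Agilent 4 × 180K arrays, made double-stranded by primer extension, each received a protein at 200 to 500 nM final in duplicate. Scoring covered gapped and ungapped 8-mers, with binding given as the normalised enrichment score (E-score).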

Assay [2] has as its target T2, GST-ANAC055(1-171) (Arabidopsis thaliana, UniProt Q9LDY8 1-171).
T2 sequence: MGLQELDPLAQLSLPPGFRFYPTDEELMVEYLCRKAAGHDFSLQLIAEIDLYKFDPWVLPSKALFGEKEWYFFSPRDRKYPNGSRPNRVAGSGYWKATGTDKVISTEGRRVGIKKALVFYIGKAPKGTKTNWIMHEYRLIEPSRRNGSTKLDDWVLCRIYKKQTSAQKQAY
The note with it: protein: recombinant; tags: GST; chain copies: 2; dsDNA, one strand shown. The method, boiled down:
as §1

In assay [3] the target is T3, GST-ATAF1 NAC domain (Arabidopsis thaliana, UniProt Q39013 7-158).
T3 sequence: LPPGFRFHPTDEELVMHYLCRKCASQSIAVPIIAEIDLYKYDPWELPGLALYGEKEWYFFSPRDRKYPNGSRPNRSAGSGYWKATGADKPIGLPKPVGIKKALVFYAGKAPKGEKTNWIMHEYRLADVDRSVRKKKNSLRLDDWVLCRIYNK
The note with it: protein: recombinant; tags: GST; chain copies: 2; dsDNA, one strand shown. An outline of the steps:
as §1

Assay [4] addresses T4, GST-ANAC092(1-285) full length (Arabidopsis thaliana, UniProt Q9FKA0 1-285).
T4 sequence: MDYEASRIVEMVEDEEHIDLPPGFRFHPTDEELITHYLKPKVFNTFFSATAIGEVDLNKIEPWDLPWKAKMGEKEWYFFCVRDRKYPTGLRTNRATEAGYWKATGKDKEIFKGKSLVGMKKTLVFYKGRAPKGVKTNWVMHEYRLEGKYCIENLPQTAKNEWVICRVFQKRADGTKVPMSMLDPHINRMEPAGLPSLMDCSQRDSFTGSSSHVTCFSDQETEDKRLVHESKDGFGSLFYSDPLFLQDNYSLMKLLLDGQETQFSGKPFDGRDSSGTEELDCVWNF
As to conditions: protein: recombinant; tags: GST; chain copies: 2; dsDNA, one strand shown. An outline of the steps: as §1

In assay [5] the target is T5, GST-NST2(1-184) (Arabidopsis thaliana, UniProt Q9M274 1-184).
T5 sequence: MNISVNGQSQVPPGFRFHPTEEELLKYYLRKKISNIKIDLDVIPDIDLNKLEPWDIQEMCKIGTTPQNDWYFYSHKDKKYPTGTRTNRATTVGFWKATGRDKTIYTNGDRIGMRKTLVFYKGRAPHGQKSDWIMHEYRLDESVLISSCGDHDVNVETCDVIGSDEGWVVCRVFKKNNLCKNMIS
The note with it: protein: recombinant; tags: GST; chain copies: 2; dsDNA, one strand shown. The method, boiled down: as §1

Assay [6] addresses T6, GST-SND1(1-203) (Arabidopsis thaliana, UniProt Q9LPI7 1-203).
T6 sequence: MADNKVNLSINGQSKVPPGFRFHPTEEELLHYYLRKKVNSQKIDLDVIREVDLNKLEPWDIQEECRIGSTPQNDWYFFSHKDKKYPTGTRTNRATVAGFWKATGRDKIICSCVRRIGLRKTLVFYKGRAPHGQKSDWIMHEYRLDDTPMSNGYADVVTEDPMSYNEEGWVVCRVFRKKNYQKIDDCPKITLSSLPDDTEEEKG
The note with it: protein: recombinant; tags: GST; chain copies: 2; dsDNA, one strand shown. An outline of the steps: as §1

The target in assay [7] is GST-NTL6(1-168) (Arabidopsis thaliana, UniProt Q9SCK6 1-168). The note with it: protein: recombinant; tags: GST; chain copies: 2; dsDNA, one strand shown. An outline of the steps: as §1
In assay [8] the target is T7, GST-NTL8 NAC domain (Arabidopsis thaliana, UniProt Q9XIN7 14-156).
T7 sequence: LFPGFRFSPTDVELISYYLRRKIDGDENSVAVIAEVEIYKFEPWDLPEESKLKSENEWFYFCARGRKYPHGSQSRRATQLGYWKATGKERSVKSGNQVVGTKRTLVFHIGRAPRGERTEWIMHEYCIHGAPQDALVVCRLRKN
The note with it: protein: recombinant; tags: GST; chain copies: 2; dsDNA, one strand shown. The method, boiled down: as §1

In assay [9] the target is T8, GST-ANAC019 NAC domain (Arabidopsis thaliana, UniProt Q9C932 14-162).
T8 sequence: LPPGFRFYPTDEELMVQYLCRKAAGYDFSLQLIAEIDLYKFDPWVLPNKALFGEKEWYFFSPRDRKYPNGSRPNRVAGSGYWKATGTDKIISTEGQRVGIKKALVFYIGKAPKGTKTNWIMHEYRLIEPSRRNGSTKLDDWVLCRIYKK
The note with it: protein: recombinant; tags: GST; chain copies: 2; dsDNA, one strand shown. The method, boiled down: as §1

Assay [10] has as its target T9, GST-NAP(1-166) (Arabidopsis thaliana, UniProt O49255 1-166).
T9 sequence: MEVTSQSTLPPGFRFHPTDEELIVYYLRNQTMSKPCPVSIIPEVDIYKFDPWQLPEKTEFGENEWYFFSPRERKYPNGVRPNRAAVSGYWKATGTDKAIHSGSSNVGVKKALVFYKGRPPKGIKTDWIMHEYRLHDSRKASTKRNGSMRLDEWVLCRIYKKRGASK
The note with it: protein: recombinant; tags: GST; chain copies: 2; dsDNA, one strand shown. An outline of the steps: as §1

Assay [11] concerns the target T10, GST-VND3 NAC domain (Arabidopsis thaliana, UniProt Q9FH59 12-162).
T10 sequence: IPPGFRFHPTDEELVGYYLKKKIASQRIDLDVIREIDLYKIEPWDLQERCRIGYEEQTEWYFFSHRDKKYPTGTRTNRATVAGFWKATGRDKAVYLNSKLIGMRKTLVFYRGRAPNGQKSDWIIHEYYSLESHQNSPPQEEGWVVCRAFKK
The note with it: protein: recombinant; tags: GST; chain copies: 2; dsDNA, one strand shown. The method, boiled down: as §1

The target of assay [12] is T11, GST-VND7 NAC domain (Arabidopsis thaliana, UniProt Q9C8W9 9-158).
T11 sequence: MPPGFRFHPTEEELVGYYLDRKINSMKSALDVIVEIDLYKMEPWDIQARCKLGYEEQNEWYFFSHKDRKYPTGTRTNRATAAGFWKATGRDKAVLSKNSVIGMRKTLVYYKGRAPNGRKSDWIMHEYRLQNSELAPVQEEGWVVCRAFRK
As to conditions: protein: recombinant; tags: GST; chain copies: 2; dsDNA, one strand shown. The method, boiled down: as §1

Assay [13] has as its target GST-WRKY1(266-371) (Arabidopsis thaliana, UniProt Q9SI37 266-371). As to conditions: protein: recombinant; tags: GST; dsDNA, one strand shown. The method, boiled down: as §1

GST-NTL6(1-168), sequence (Q9SCK6 1-168): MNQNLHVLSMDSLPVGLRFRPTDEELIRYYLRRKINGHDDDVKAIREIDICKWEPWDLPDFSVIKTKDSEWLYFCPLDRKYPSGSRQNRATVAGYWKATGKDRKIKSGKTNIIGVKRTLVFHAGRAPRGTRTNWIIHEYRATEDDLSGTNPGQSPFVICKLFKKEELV
GST-WRKY1(266-371), sequence (Q9SI37 266-371): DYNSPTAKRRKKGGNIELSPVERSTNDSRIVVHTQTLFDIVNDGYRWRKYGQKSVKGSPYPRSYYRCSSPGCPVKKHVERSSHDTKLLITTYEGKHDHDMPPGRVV

As to ACTCAACC, the binding signal turned out to be 0.366 E-score in [1]; 0.0786 E-score in assay [2]; 0.117 E-score in assay [3]; 0.408 E-score in assay [4]; 0.221 E-score in [5]; 0.381 E-score in [6].
In the case of ACCTTACC, the binding signal in assay [7] was 0.306 E-score; in assay [3], 0.0631 E-score; in assay [4], 0.111 E-score; in assay [8], 0.417 E-score; in assay [6] it was 0.152 E-score.
GCACGCGA: the binding signal in assay [1] is 0.287 E-score; in [4], 0.429 E-score; in assay [5], 0.191 E-score; in assay [6] it was 0.286 E-score.
Regarding AGGTAAGG, the binding signal in assay [7] was 0.27 E-score; in assay [9], 0.101 E-score; in assay [4], 0.0822 E-score; in assay [8], 0.424 E-score; in assay [6] it was 0.147 E-score.
Turning to AGGAAATC, the binding signal worked out at 0.0998 E-score in [1]; 0.102 E-score in [7]; 0.0993 E-score in assay [5]; 0.437 E-score in [8]; 0.0802 E-score in [6].
Regarding CACGCTAG, the binding signal in [1] came out at 0.389 E-score; in [9] it was 0.115 E-score; in assay [2], 0.101 E-score; in [4], 0.426 E-score; in [10] it was 0.0849 E-score; in assay [5] it was 0.156 E-score. Also, the binding signal in assay [6] is 0.218 E-score.
Regarding AGGAAACC, the binding signal came out at 0.0999 E-score in [7], 0.13 E-score in assay [4], 0.482 E-score in assay [8] and 0.0696 E-score in assay [6].
For GGAGGGAA, the binding signal in assay [7] came to 0.0867 E-score; in assay [9], 0.104 E-score; in [10], 0.074 E-score; in assay [8] it was 0.421 E-score; in assay [6], 0.0554 E-score.
Turning to CTACGCGA, the binding signal in assay [4] worked out at 0.177 E-score; in assay [5], 0.0539 E-score; in [6], 0.417 E-score.
As to CACGCCAG, the binding signal in [1] came to 0.385 E-score; in [9], 0.0856 E-score; in assay [4], 0.429 E-score; in assay [6], 0.178 E-score.
In the case of ATCGCGTG, the binding signal in assay [1] was found to be 0.382 E-score; in assay [4], 0.441 E-score; in assay [5], 0.135 E-score; in [6], 0.266 E-score.
For CTTTTGAC, the binding signal in [1] was 0.158 E-score; in assay [7], 0.0997 E-score; in [2], 0.114 E-score; in assay [3] it was 0.168 E-score; in assay [4], 0.0903 E-score; in [11], 0.12 E-score. Also, the binding signal was 0.101 E-score in [12] and 0.448 E-score in [13].
With GCACTCAA, the binding signal in assay [1] stood at 0.391 E-score; in assay [3] it was 0.0807 E-score; in assay [4], 0.426 E-score; in assay [5], 0.196 E-score; in [8], 0.0643 E-score; in [6], 0.263 E-score.
As to CTACGCCA, the binding signal in assay [1] was 0.283 E-score; in [3], 0.057 E-score; in assay [4], 0.34 E-score; in [5], 0.147 E-score; in assay [6], 0.454 E-score.
As to GCTAAGGA, the values for the binding signal in assay [7], in assay [4] and in [6] were 0.41 E-score, 0.142 E-score and 0.064 E-score, respectively.
With GTATTGAC, the binding signal came to 0.0776 E-score in assay [1]; 0.0594 E-score in assay [2]; 0.147 E-score in [4]; 0.121 E-score in assay [10]; 0.0734 E-score in assay [11]; 0.0877 E-score in assay [12]. For the same sequence, the binding signal in assay [13] is 0.455 E-score.
As to GTCAACGA, the binding signal came to 0.0713 E-score in assay [11], 0.104 E-score in assay [12] and 0.486 E-score in [13].
